For assay [1], the system named is Human papillomavirus type 1a protein E7 (residues 44-93). Briefly: HPV1a E7 fragment binders on microarrays, primary screen, biochemical, small-molecule microarray, residues 44-93, 635 nm fluorescence (AID 1108).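 Also: E7 fragment applied at 1 µg/mL in TBST for 1 h at 4 C; score combines spot fluorescence with its signal to noise ratio.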 The conditions noted are these: small-molecule microarray binding, fluorescence 635 nm; higher = more signal.
A short description of assay [2]: modulators of HCV replicon luciferase signal, primary screen, HCV replication inhibitor project, Huh7 cells, luciferase reporter (AID 1109).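 Also: huh7 hepatoma cells harbouring a luciferase neomycin HCV replicon reporter; luciferase luminescence as measure of HCV replicon replication; test concentration not given here.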 The conditions noted are these: 48 h, higher = more signal.
Assay [3] deals with Left-right determination factor 2 (Homo sapiens) (UniProt O00292). Briefly: LEFTY2 binders on small-molecule microarrays, primary screen, biochemical, small-molecule microarray, 635 nm fluorescence scan (AID 1110). Conditions: LEFTY2 binding, higher = more signal.
Chain of Left-right determination factor 2 (Homo sapiens) (O00292 whole entry, looked up): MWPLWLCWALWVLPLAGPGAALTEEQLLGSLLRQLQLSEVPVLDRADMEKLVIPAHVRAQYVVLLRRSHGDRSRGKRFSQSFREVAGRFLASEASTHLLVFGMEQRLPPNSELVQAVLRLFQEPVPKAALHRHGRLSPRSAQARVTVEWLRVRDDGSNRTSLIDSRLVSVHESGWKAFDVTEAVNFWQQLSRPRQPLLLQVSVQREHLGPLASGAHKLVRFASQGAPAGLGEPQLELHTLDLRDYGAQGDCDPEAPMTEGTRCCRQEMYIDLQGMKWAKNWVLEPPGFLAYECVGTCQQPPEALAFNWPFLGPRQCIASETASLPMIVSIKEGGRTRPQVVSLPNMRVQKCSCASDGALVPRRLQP
Assay [4] has as its target Calmodulin-1 (Homo sapiens) (UniProt P0DP23). Briefly: CALM1 binders on microarrays, EGTA buffer, profiling panel, biochemical, small-molecule microarray, Cy5-labelled CALM1 (AID 1111).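 Also: labelled calmodulin applied in Tris saline Tween buffer holding calcium plus EGTA and DTT.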 Conditions: Cy5-CALM1 binding fluorescence, higher = more signal.
Assay [5] has the same target. Briefly: calcium-bound CALM1 binders on microarrays, profiling panel, artefact control for SMM control-protein annotation, biochemical, small-molecule microarray, Cy5-labelled CALM1, plus calcium (AID 1112).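 Also: score merges spot fluorescence with signal to noise from triplicate slides.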 The conditions noted are these: Cy5-CALM1 binding fluorescence, higher = more signal.
Assay [6] is described as follows: small-molecule microarray binders of probe aWnt5a, primary screen, biochemical, biotinylated probe, 635/667 nm fluorescence (AID 1113).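 Also: score merges 667 nm fluorescence intensity with signal-to-noise per printed feature.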 Conditions: higher = more signal.
A short description of assay [7]: small-molecule microarray binders of probe aShh, primary screen, biochemical, biotinylated probe, 635/667 nm fluorescence (AID 1114).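 Also: probe is biotin-labelled aShh protein from a stem cell growth factor screen; measures binding of labelled protein to compounds printed on the slide; score merges feature fluorescence at 667 nm with signal-to-noise.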 The conditions noted are these: higher = more signal.
Assay [8] is described as follows: small-molecule microarray binders of probe aNog, primary screen, biochemical, biotinylated probe, 635/667 nm fluorescence (AID 1115).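 Also: probe is biotinylated aNog protein used at 0.15 µg/mL for 1 h at 4 C; z-score combines 667 nm fluorescence of each spot with its signal to noise.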 The conditions noted are these: higher = more signal.
For assay [9], the target named is Torsin-1A-interacting protein 1 (Homo sapiens) (UniProt Q5JTV8). Briefly: LAP1 binders from COS7 cell lysate, primary screen, small-molecule microarray, 635/667 nm fluorescence (AID 1116). Conditions: COS7-hLAP1 lysate binding, 635 nm fluorescence, higher = more signal.
Chain of Torsin-1A-interacting protein 1 (Homo sapiens) (Q5JTV8 whole entry, looked up): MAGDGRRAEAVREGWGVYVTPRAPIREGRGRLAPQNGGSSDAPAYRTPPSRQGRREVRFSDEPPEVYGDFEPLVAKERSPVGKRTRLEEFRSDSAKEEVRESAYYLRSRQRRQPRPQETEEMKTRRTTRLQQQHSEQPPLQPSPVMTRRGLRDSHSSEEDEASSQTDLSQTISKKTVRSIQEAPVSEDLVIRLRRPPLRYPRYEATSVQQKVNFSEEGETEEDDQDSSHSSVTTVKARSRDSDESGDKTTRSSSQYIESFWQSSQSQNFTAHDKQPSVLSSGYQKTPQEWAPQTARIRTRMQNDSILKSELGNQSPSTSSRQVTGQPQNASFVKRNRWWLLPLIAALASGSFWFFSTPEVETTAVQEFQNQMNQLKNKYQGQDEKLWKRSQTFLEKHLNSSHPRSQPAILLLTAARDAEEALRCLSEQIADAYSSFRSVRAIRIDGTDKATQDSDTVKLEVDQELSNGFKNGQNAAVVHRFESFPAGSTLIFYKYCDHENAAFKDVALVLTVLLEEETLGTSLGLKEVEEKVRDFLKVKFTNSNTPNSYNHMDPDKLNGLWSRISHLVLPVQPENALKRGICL
Assay [10] has as its target Alpha-bungarotoxin (Bungarus multicinctus) (UniProt P60615). Briefly: alpha-bungarotoxin binders on microarray, profiling panel, artefact control for SMM control protein annotation, biochemical, small-molecule microarray, Alexa647 label, 635/667 nm fluorescence (AID 1117). Conditions: alpha-BTX-A647 binding fluorescence, higher = more signal.
Another assay has as its target Albumin (Bos taurus) (UniProt P02769). Description: bovine serum albumin binders on microarray, profiling panel, artefact control for SMM control protein annotation, biochemical, small-molecule microarray, Alexa647 label, 635/667 nm fluorescence (AID 1118).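 Also: score merges 667 nm emission intensity and signal-to-noise per printed compound spot.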 Conditions: BSA-A647 binding, fluorescence 635 nm, higher = more signal.
Assay [11] is described as follows: small-molecule microarray binders of probe aXIP, primary screen, biochemical, NeuroSMM set, 635/667 nm fluorescence (AID 1119).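 Also: probe is the protein aXip251-270 applied at 1 µg/mL to compound-printed slides; binding of probe to printed compounds measured as 667 nm fluorescence plus signal to noise.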 Conditions: higher = more signal, called active from +8 up or from −8 down.
Assay [12] is described as follows: small-molecule binders of probe aNOTCH3, primary screen, biochemical, small-molecule microarray, 635/667 nm fluorescence (AID 1120).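 Also: probe is a biotin-tagged antibody raised against NOTCH3 rather than NOTCH3 protein; score merges spot fluorescence near 667 nm with spot signal to noise.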 The conditions noted are these: higher = more signal.
The nature of assay [13]: small-molecule binders of probe aNOTCH2, primary screen, biochemical, small-molecule microarray, 635/667 nm fluorescence (AID 1121).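 Also: score merges feature fluorescence read at 667 nm with its signal to noise.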 Conditions: higher = more signal.
Assay [14] has as its target Carbonic anhydrase 2 (Homo sapiens) (UniProt P00918). Briefly: CAII small-molecule binders, profiling panel, biochemical, small-molecule microarray, Alexa647-labelled CAII (AID 1122). The conditions noted are these: CAII-A647 binding fluorescence, higher = more signal.
Assay [15] can be described thus: COS7 lysate on small-molecule microarray, probe aHis, 635 nm (AID 1123).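 Also: z-score combines 667nm fluorescence intensity with signal-to-noise per printed compound spot.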 The conditions noted are these: COS7 cell lysate, fluorescence, higher = more signal.
A short description of assay [16]: compound binding in COS7 lysate, probe aLAP1, primary screen, cell lysate, small-molecule microarray (AID 1124).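 Also: lysate comes from COS7 cells expressing LAP1 and is applied at 0.3 µg/mL; score merges spot fluorescence near 667 nm with signal-to-noise over triplicate slides.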 Conditions: probe aLAP1, fluorescence, higher = more signal.
The next assay has as its system Sam68 (KHDRBS1). Briefly: Sam68 small-molecule binders, primary screen, biochemical, small-molecule microarray, 635 nm fluorescence (AID 1125).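 Also: score merges 667 nm channel intensity with signal to noise over triplicate slides.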 The conditions noted are these: small-molecule microarray binding, higher = more signal.
The subject of assay [17] is Chordin-like protein 2 (CHRDL2). Briefly: CHRDL2 small-molecule binders, primary screen, biochemical, small-molecule microarray, 635 nm fluorescence (AID 1126).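 Also: printed compound slides probed with Chrdl2 protein at 4 µg/mL for 1 h at 4 C; score merges 667 nm emission intensity with signal to noise over three replicate slides.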 Conditions: small-molecule microarray binding, fluorescence 635 nm; higher = more signal.
The target of assay [18] is Concanavalin-A (Canavalia ensiformis) (UniProt P02866). Briefly: ConA small-molecule binders, primary screen, artefact control for SMM control protein annotation, biochemical, small-molecule microarray, Alexa647 label, 635 nm (AID 1127).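 Also: z combines 667 nm emission intensity with signal-to-noise across three replicate slides.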 Conditions: ConA-A647 binding fluorescence, higher = more signal.
Chain of Concanavalin-A (Canavalia ensiformis) (P02866 whole entry, looked up): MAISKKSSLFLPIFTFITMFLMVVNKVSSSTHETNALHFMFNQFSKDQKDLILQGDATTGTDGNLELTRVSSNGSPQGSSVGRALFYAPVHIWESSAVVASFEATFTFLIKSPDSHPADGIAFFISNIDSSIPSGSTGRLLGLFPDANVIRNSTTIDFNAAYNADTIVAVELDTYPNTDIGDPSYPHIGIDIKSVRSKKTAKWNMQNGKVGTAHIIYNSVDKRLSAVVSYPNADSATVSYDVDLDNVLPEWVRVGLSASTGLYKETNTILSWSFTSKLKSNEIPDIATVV

Experimental findings from PubChem BioAssay are described below.

Calls of active or inactive are those of the source.

Chain of Alpha-bungarotoxin (Bungarus multicinctus) (P60615 whole entry, looked up): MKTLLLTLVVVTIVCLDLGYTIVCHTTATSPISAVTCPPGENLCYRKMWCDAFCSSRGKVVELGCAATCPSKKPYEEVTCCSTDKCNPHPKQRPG
Chain of Albumin (Bos taurus) (P02769 whole entry, looked up): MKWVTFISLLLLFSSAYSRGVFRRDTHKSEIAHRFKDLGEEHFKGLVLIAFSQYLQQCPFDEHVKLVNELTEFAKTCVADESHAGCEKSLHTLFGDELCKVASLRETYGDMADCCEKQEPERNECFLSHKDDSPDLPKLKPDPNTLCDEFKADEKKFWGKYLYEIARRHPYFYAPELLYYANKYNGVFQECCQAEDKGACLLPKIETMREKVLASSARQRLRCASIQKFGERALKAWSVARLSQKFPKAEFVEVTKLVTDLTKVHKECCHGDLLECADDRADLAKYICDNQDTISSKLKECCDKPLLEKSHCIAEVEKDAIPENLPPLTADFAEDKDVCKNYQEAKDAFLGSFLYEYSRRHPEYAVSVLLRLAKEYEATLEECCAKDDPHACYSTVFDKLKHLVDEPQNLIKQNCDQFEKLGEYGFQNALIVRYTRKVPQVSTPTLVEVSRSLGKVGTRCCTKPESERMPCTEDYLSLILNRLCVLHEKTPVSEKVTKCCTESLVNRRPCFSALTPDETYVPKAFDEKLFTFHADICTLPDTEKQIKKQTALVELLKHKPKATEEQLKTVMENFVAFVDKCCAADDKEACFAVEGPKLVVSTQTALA

For `O=C1C2C=CC(C(O)c3ccc4c(c3)OCO4)N(Nc3ccc([N+](=O)[O-])cc3)C2C(=O)N1c1ccccc1` (stereo not given), the composite z-score in assay [1] is 1.12; in [3], 0.219; in assay [4], -0.182; in assay [5] it was -0.429; in [6], -0.0445; in assay [7] it was -0.0968. The composite z-score in assay [8] is -0.418; in [9], -0.181; in assay [10], 0.177; in the assay with Albumin (Bos taurus), 0.854; in assay [12], 0.0225; in assay [13], -0.104. Also, the composite z-score in [14] was 0.699; in assay [15], 1.15; in assay [16] it was 0.345; with Sam68 (KHDRBS1), 0.597; in [17], -0.0385; in [18] it was 0.813. This molecule showed a z-score in assay [2] of -0.133. Further, the composite Z-score in assay [11] is -0.0054 (inactive).

On to `CN(C)CCCCCCNC(=O)[C@@H]1C[C@@H]2C(=O)N3CCC[C@H]3C(=O)N2[C@@H]1c1ccc(O)cc1`, for which the composite z-score was 1.42 in [1]; 1.5 in assay [3]; -1.95 in assay [4]; -1.42 in assay [5]; -0.062 in assay [6]; 0.42 in assay [7]. The composite z-score was -0.364 in assay [8]; 2.23 in [9]; 2.36 in [10]; -0.645 with Albumin (Bos taurus); 0.488 in assay [12]; 0.119 in assay [13]. Moreover, the composite z-score in assay [14] was found to be 0.738; in assay [15] it was 2.77; in assay [16] it was 1.47; with Sam68 (KHDRBS1), 1.31; in assay [17], 1.43; in [18], 1.16. In assay [2], this molecule registered a z-score of 1.49. Also, the composite Z-score in [11] is 2.74 (inactive).

Consider `COc1ccc(C#Cc2ccc3c(c2)[C@]2(C(=O)N3)[C@H](c3ccc(O)cc3)N3[C@H](c4ccccc4)[C@H](c4ccccc4)OC(=O)[C@H]3[C@@H]2C(=O)N2CCc3cc(OC)c(OC)cc3C2)cc1`, for which the composite z-score in [1] was 1.36; in assay [3], 0.406; in assay [4], 1.02; in assay [5] it was 0.745; in assay [6], -0.0643; in assay [7], -0.161. Also, the composite z-score in assay [8] was -0.0503; in assay [9], 0.7; in assay [10], 1.67; with Albumin (Bos taurus), 0.719; in assay [12], 0.0196; in [13], -0.12. Further, the composite z-score in assay [14] was 0.459; in assay [15], 1.33; in assay [16], 0.326; in the assay on Sam68 (KHDRBS1), 1.31; in assay [17], 0.356; in assay [18] it was 1.12. The z-score in assay [2] is -1.11. The composite Z-score in [11] is 1.39 (inactive).

Turning to `C[N+](C)(C)CCCC[C@@H]1NC(=O)[C@@H]2C[C@H](C(=O)NCCCCCCNC(=O)CS)[C@H](c3ccc(O)cc3)N2C1=O`, the composite z-score was -0.421 in assay [1]; -0.638 in assay [3]; -0.4 in [4]; -0.281 in [5]; -0.237 in [6]; -0.304 in [7]. Besides, the composite z-score was -0.0721 in assay [8]; 0.958 in assay [9]; 1.33 in assay [10]; 0.303 with Albumin (Bos taurus); -0.443 in assay [12]; -0.115 in assay [13]. Further, the composite z-score in assay [14] is 0.82; in assay [15], 0.443; in assay [16], 0.596; with Sam68 (KHDRBS1) it was -0.731; in assay [17] it was -0.377; in assay [18], 0.871. The z-score in assay [2] worked out at 0.164. Moreover, the composite Z-score in [11] was 0.0896 (inactive).

`C[N+](C)(C)CCCC[C@@H]1NC(=O)[C@@H]2C[C@H](C(=O)NCCCCCN)[C@H](c3ccc(O)cc3)N2C1=O`: the composite z-score was 1.34 in assay [1]; 1.24 in assay [3]; 2.08 in assay [4]; 1.12 in assay [5]; 0.0775 in [6]; -0.167 in assay [7]. The composite z-score stood at 1.57 in assay [8]; 1.29 in assay [9]; 2.13 in assay [10]; 0.877 with Albumin (Bos taurus); 0.363 in assay [12]; 0.154 in assay [13]. For the same molecule, the composite z-score in assay [14] came out at 0.72; in assay [15] it was 1.53; in assay [16], 1.02; in the assay with Sam68 (KHDRBS1), 1.19; in assay [17], 0.248; in assay [18], 1.15. Moreover, the z-score in [2] was 0.0633. In assay [11], the composite Z-score was 1.01 (inactive).

Consider `CCOC(=O)C[C@H]1[C@H](OC(=O)c2cc3ccccc3oc2=O)[C@@H](NC(=O)CC(C)C)c2cc(OCCCO)ccc2N1C(=O)c1ccccc1`, for which the composite z-score is 0.886 in [1]; 0.371 in assay [3]; -0.299 in assay [4]; -0.543 in assay [5]; 0.0317 in assay [6]; -0.0011 in assay [7]. Besides, the composite z-score is 0.819 in [8]; 0.124 in assay [9]; 1.06 in assay [10]; 0.793 with Albumin (Bos taurus); -0.0044 in assay [12]; -0.14 in [13]. The composite z-score was 0.308 in assay [14]; 0.614 in [15]; 0.139 in [16]; 1.21 with Sam68 (KHDRBS1); 0.202 in assay [17]; 0.298 in [18]. In assay [2], this molecule gave a z-score of 0.186. The composite Z-score in assay [11] was -0.081 (inactive).
